In PubChem BioAssay AID833 (The Scripps Research Institute Molecular Screening Center, 2007) one finds activation data, which are given here for 64 compounds.

The campaign covered roughly 16,000 compounds. About 80 (0.5%) were called active. The sample as a whole holds a higher share of actives than the screen did. Unmarked numbers belong to inactive results. Cut-off read from the data, not from the text of the source: active = activation above about 15%; inactive = the rest.

Chain of Galanin receptor type 2 (Rattus norvegicus) (O08726 whole entry, looked up): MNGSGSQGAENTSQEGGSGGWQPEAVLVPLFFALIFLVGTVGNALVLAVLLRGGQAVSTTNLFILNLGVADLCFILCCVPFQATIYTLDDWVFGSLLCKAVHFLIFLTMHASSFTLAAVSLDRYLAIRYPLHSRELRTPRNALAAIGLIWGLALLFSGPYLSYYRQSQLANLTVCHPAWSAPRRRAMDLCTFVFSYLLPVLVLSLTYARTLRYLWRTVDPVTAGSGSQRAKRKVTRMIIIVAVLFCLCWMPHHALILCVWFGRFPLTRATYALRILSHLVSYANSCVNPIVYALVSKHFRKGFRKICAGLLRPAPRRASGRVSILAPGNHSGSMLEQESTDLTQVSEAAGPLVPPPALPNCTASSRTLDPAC

The assay addresses Galanin receptor type 2 (Rattus norvegicus) (UniProt O08726). The assay is described as follows: activates the rat galanin receptor 2 (AID 833). Conditions: cell-based GALR2 agonist screen; at 10 µM; stronger effect = higher value.
In the case of `Cc1cc(C2=CSC3=NCCN23)ccc1Cl`, the activation was -7.84%.
Turning to `Cc1ccc(S(C)(=O)=NC(=O)NS(=O)(=O)Oc2ccc(Cl)cc2Cl)cc1` (centres undefined), the activation is -1.36%.
Turning to `O=C(Nc1ccc2c(c1)OCCO2)c1cnccn1`, the activation was 6.11%.
For the compound `Cc1oc(-c2ccc(Cl)cc2)cc1C(=O)O/N=C(\N)Cc1nc2cccnc2n1C1CC1`, the activation is -4.62%.
The result for `CS(=O)(=O)Nc1ccc(/C(N)=N/OC(=O)c2cccs2)cc1` reads -5.51%.
As for `N#C/C(=C\c1cccs1)C(=O)NCCc1c[nH]c2ccccc12`, the figure is -5.34%; as for `CCOC(=O)c1cc(Sc2ccccc2N)cc(C(=O)OCC)n1`, -3.83%; as for `COc1ccc(NC(=S)Nc2ccc(F)cc2F)c([N+](=O)[O-])c1`, -8.62%.
As for `COC(=O)c1ccsc1NC(C)=O`, the figure is -5.28%.
Consider `Cc1cc(C)nc(N/C=C(\C#N)S(=O)(=O)c2ccc(Cl)cc2)n1`, for which the activation is -7.71%.
Turning to `NNC(=O)CC1C(=O)NCCN1Cc1c(Cl)cccc1Cl` (centres undefined), the activation is -5.38%.
As for `CN(NC(=O)c1ccc(Cl)s1)c1cnn(-c2cc(Cl)cc(Cl)c2)c(=O)c1Cl`, the figure is -2.83%.
As for `CN(NS(=O)(=O)c1ccc(C(F)(F)F)cc1)c1cnn(C)c(=O)c1Cl`, the activation was -5.39%.
As for `c1csc(-c2ccc(-c3ccon3)s2)c1`, the figure is -4.74%; as for `CC(C)(C)NC(=O)NCC(c1ccc[nH]1)C(F)(F)F` (centres undefined), -6.65%; as for `CS(=O)(=O)c1csc(C(=O)NCc2cccnc2)c1Cl`, -6.55%.
The result for `O=C(O)c1ccccc1N/C=C/[N+](=O)[O-]` reads -3.26%; that for `CC(C)(C)c1ccc(C(=O)CC(N)=O)cc1`, -7.09%.
As for `NS(=O)(=O)c1cc(C(F)(F)F)cc(C(F)(F)F)c1`, the figure is -4.46%.
Turning to `O=C(NCc1cccnc1)Nc1cccc(NC(=O)NCc2cccnc2)c1F`, the activation is -10%.
As for `N/C(=N\S(=O)(=O)c1ccc(Cl)cc1)N1CCOCC1`, the figure is -1.28%; as for `Cn1cnnc1SC/C=C/c1ccccc1`, -6.61%.
As for `CN(C)C(=O)Nc1ccc(C(C)(C)C)cc1`, the figure is -6.41%; as for `Cc1cccc(-c2noc(NC(=O)O/N=C/c3ccccc3)n2)c1`, -3.45%; as for `Cc1nc(-c2cccnc2)nc(N2CCCN(Cc3ccc(F)cc3)CC2)c1Cl`, -9.09%.
For `COc1cccc(/C=C2\SC(=S)C(N)C2=O)c1OC` (centres undefined), the activation was -1.21%.
The result for `O=c1[nH]c2ccccc2s1` reads -3.62%.
As for `O=C(NC1Cc2ccccc2C1)c1nnc(-c2ccccc2)o1`, the figure is -5.35%.
As for `CCOC(=O)C(=CNc1ccc2n[nH]nc2c1)C(=O)OCC`, the figure is -1.04%; as for `O=C(Oc1ccc(Cl)cc1)c1snnc1-c1ccccc1`, -5.24%.
Turning to `O=c1[nH]c2c(=O)[nH]c(=S)[nH]c2nc1/C=C(\O)c1ccccc1`, the activation is -5.76%.
The result for `Cc1ccc(Sc2cc(C)c(C)cc2N)c(C)c1` reads -6.96%; that for `CCCN(CCC)S(=O)(=O)c1ccc(C(=O)N2CC3CCC(CC3)C2)cc1`, -5.35%.
As for `N/C(CC(=O)Nc1ccc(F)c(Cl)c1)=N\O`, the figure is -6.66%; as for `Oc1[nH]c2ccc(F)cc2c1N=NC(=S)NC1CC2C=CC1C2` (centres undefined), -9.63%.
The result for `CC1CC(NC(=O)/C(C#N)=C/c2ccc[nH]2)CC(C)(C)C1` (centres undefined) reads -10.3%.
On to `Cc1cc(S(=O)(=O)Oc2ccc(OCc3ccccc3)cc2)c(C)cc1Cl`, for which the activation is -2.88%.
Take `O=C(O)CC(CC(=O)Nc1cc(C(F)(F)F)ccc1N1CCOCC1)c1ccccc1` (centres undefined): the activation is -5.13%.
As for `Cn1cc(Br)c(-c2ccc(NC(=O)Nc3ccc(Cl)cc3)cc2)n1`, the figure is -8.08%; as for `COC(=O)c1cc(OC)c(OC)cc1NS(=O)(=O)c1ccsc1C(=O)OC`, -7.2%; as for `Cc1ccc(NC(=O)c2ccccc2NC(=O)c2ccccc2)cc1`, -2.58%.
As for `CC(=O)c1ccc(NC(=O)OC2CCSC2)cc1` (centres undefined), the figure is -4.49%; as for `Cc1c(S(=O)(=O)N2CCOCC2)ccc(Cl)c1F`, -9.66%; as for `Cc1c(CC(=O)Oc2ccc([N+](=O)[O-])cc2)sc2ccc(Cl)cc12`, -2.58%.
With `Cc1nc(-c2ncc(-c3ccccc3)o2)c(C(F)(F)F)o1`, the activation is -5.66%.
The result for `O=C1C=C(c2ccccc2)CN(C2CCCCC2)C1=O` reads -2.8%; that for `CN(C)c1cccc2c1c(NC(=O)Nc1ccc(OCc3ccccc3)cc1)nn2C`, -3.92%; that for `CCOc1ccc(C(N)=O)c(SCC(=O)O)c1`, -10.1%.
As for `O=S(=O)(Oc1ccc(Cl)c(Cl)c1)c1c(Cl)sc(Cl)c1Br`, the figure is -7.23%; as for `N/N=c1/nc2sccn2c2ncccc12`, -4.92%.
The result for `Cc1c(NC(=S)Nc2ccccc2)c(=O)n(-c2ccccc2)n1C` reads -1.67%; that for `N/C(=N\O)c1ccc2nonc2c1`, -8.97%; that for `COC(=O)C1=C(c2ccccc2)C(c2ccccc2)=C(C(=O)OC)C1=O`, -1.25%.
As to `CSc1sc(C(=O)NC2CC2)c(-c2ccc(Cl)cc2)c1C#N`, the activation was -8.05%.
The result for `CSc1nsc(SC)c1C(=O)Nc1cc(C(F)(F)F)cc(C(F)(F)F)c1` reads -4.92%; that for `c1ccc2c(-c3csc(-c4ccc5c(c4)OCCO5)n3)csc2c1`, -9.38%; that for `Fc1ccc(Oc2nc(Oc3ccc(F)cc3)nc(N3CCSCC3)n2)cc1`, -8.25%.
As for `N#CC(C#N)=Cc1cccn1-c1ccc(C(F)(F)F)cc1`, the figure is -6.03%.
As for `O=S(=O)(Cc1nnc(-c2cc(Cl)cc(Cl)c2)o1)c1ccc(Cl)cc1`, the figure is -1.76%; as for `N#Cc1ccc(N2CCSCC2)cc1[N+](=O)[O-]`, -4.09%; as for `COc1ccc(S(=O)c2ccccc2C(=O)O)c(C(=O)O)c1` (centres undefined), -7.55%.
Regarding `COc1ccc(OC)c(CNC(=O)Cc2cccs2)c1`, the activation is -4.76%.
As for `N/C(=N\OCc1noc(-c2ccsc2)n1)c1ccc(C(F)(F)F)cc1`, the figure is -8%; as for `COc1cccc2c1c(NS(=O)(=O)c1cn(C)cn1)nn2C`, -5.19%.
